Source: PubChem BioAssay AID777 (Sanford-Burnham Center for Chemical Genomics, 2007)
Screen size: about 96,000 compounds; about 19,000 (20%) were called active. Only a sample is shown. Unmarked numbers belong to inactive results.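 The calls were made as follows: active = blocking of liver enzyme CYP2C9 beyond about 50% at 5 µM (limit read from the data); inactive = the rest.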

biological target: Cytochrome P450 2C9 (Homo sapiens) (UniProt P11712); assay: blockers of cytochrome P450 2C9 activity – biochemical, luminescence, ADME assay, primary screen (AID 777); settings: CYP2C9 Supersomes, luciferin-H conversion, at 5 µM, hits give high values
Sequence (P11712 whole entry, looked up): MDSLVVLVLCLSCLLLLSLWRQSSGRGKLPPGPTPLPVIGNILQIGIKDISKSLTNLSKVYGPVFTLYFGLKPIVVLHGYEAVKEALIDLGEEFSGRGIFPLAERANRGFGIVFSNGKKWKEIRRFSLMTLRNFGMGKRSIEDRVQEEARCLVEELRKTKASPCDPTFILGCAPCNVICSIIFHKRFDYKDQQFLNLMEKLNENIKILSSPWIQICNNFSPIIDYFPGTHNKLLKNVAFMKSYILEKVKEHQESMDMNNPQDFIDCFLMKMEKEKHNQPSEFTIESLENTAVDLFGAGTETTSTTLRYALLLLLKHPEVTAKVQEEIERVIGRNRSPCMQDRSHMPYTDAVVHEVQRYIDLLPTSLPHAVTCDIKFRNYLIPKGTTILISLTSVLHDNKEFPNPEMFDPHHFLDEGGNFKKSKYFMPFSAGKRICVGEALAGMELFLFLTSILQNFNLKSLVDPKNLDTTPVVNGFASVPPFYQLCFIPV

Compound | inhibition
COc1cc2c(cc1OC)C(C(=O)NCc1ccco1)C1c3ccccc3CCN1C2=O (centres undefined) | 42%
COc1ccc(CC(=O)c2ccc(O)cc2O)cc1OC | 53.9% (active)
CC(=O)OCc1cc(=O)n(C)c(=O)n1C | -5.9%
COCCN1Cc2cccc(C(=O)Nc3ccccc3OC)c2C1=O | 34.5%
Cc1ccc(S(=O)(=O)/N=C(\CN2CCOCC2)N2CCOCC2)cc1 | 7.1%
COc1cc(C(=S)N2CCOCC2)cc(OC)c1OC(=O)c1cc([N+](=O)[O-])cc([N+](=O)[O-])c1 | -5%
CC(Oc1ccc(Cl)cc1Cl)C(=O)/C=C/N(C)C (centres undefined) | 23%
O=C(CN1C(=O)COc2ccccc21)NCCN1CCc2ccccc2C1 | 25%
CCCc1cc(=O)[nH]c(SCC(=O)OCc2ccccc2)n1 | 38.5%
CCCC(C)C(=O)Nc1ccc(NC(C)=O)cc1 (centres undefined) | 9.5%
COc1cc(C2C(C#N)=C(C)NC3=C2C(=O)CC(C)(C)C3)ccc1O (centres undefined) | 58.5% (active)
CCc1nc(N2CCN(c3nc(C)cc(C)n3)CC2)c2oc3ccccc3c2n1 | 11.3%
COc1ccc(-n2c(SCC(=O)Nc3ccc4c(c3)OCO4)nnc2C(C)N2CCCCC2)cc1 (centres undefined) | 20.2%
CC1Cc2ccccc2N1C(=O)c1cc2sccc2n1Cc1ccccc1 (centres undefined) | 61.6% (active)
Cc1oc(-c2ccccc2Cl)[n+]([O-])c1C | 7.1%
O=C(CN1CCN(c2nc(-c3ccccc3)cs2)CC1)NCc1ccc2c(c1)OCO2 | 91.4% (active)
COc1ccc(-c2nnc(SC(C)C#N)o2)cc1 (centres undefined) | 13.9%
CCOC(=O)N1CCN(C(=O)COc2ccc(Cl)cc2C)CC1 | -15.4%
O=C(Nc1cccc2ncccc12)c1ccc(-c2ccc(Cl)cc2Cl)o1 | 5.6%
CCNC(=O)N1CCNC(=O)C1CC(=O)Nc1ccc(C(=O)OCC)cc1 (centres undefined) | 1.1%
Cc1ccccc1C(=O)NCCN=C1NS(=O)(=O)c2ccccc21 | 7.9%
N#CC(C(N)=O)=C1CCC2(CC1)OCCCCO2 | -39.1%
O=C(CNC(=O)Cc1ccccc1)NCC(=O)OCC(=O)c1ccccc1Cl | -33.1%
C=CCn1c(SCC(=O)Nc2nc3ccccc3s2)nnc1-c1ccccc1O | 56.6% (active)
CNC(=O)/C(=C\C=C\c1ccccc1)NC(=O)c1ccc([N+](=O)[O-])cc1 | 22.2%

Compound | inhibition
CCOc1ccc(C2C(C(=O)O)c3ccccc3C(=O)N2CCN2CCOCC2)cc1 (centres undefined) | -15.8%
CCCCCN(C(=O)NC(=O)Nc1ccccc1OC)S(C)(=O)=O | 68.3% (active)
c1csc(-c2nc(-c3ccncc3)no2)c1 | 11.1%
C=CCNc1ncnc2ccc(Br)cc12 | -10.3%
Cc1nn(C)c(C)c1S(=O)(=O)N1CCc2ccccc21 | -33.4%
Cc1ccc(N(C(=O)CC2NC(=O)NC2=O)C2(C(=O)NC3CCCC3)CCCCC2)cc1 (centres undefined) | 46.4%
COc1ccccc1-c1n[nH]c2c1[C@H](C)CC[C@H]2C(C)C | 36.5%
O=C(CS(=O)(=O)Cc1ccccc1)Nc1cccnc1 | -3.4%
CCOC(=O)CSC1=C(C#N)C(c2ccco2)C(C(=O)OCc2ccccc2)=C(C)N1 (centres undefined) | 95.5% (active)
Cc1ccc(S(=O)(=O)Nc2ccc3ncccc3c2)cc1 | 84.1% (active)
CCCc1[nH]nc2c1C(c1ccc(Br)s1)C(C#N)=C(N)O2 (centres undefined) | 33%
CC(C)Cn1c(CN(Cc2ccccc2)Cc2ccccc2)nc2c1c(=O)n(C)c(=O)n2C | 72.2% (active)
COc1ccc(N(C(=O)c2cccnc2)S(=O)(=O)c2ccc3c(c2)n(C)c(=O)n3C)cc1 | 86.2% (active)
Cc1ccc(C)c(N2CCN(S(=O)(=O)c3ccc4c(c3)oc(=O)n4C)CC2)c1 | 88.4% (active)
NC(=O)c1ccccc1NC(=O)c1ccccc1F | -7.7%
COc1ccc(CC(=O)Nc2nc3n(n2)C(c2ccccc2)CC(=O)N3)cc1OC (centres undefined) | -5.5%
Cn1c(N)c(C(=O)COC(=O)C23CC4CC(CC(C4)C2)C3)c(=O)n(C)c1=O | 29.6%
CC(=O)Nc1ccc(S(=O)(=O)N2CCCC2C(=O)O)cc1 (centres undefined) | -11.7%
Cc1cccc(NC(=O)COc2ccccc2C)n1 | 19.4%
CC1CCCC(C)N1C(=O)CN1CCN(c2nc(-c3ccc(F)cc3)cs2)CC1 (centres undefined) | 1.8%
Cc1cccc(NC(=O)Nc2cccc(Oc3c(F)c(F)c(F)c(F)c3F)c2)c1 | 20.6%
Cc1ccc(S(=O)(=O)N2CCCC2CO)cc1 (centres undefined) | -37%
CC(C)Cc1nc(N2CCOCC2)c(C#N)c2c1CCC2 | 39.5%
COc1ccc(-c2cc(C3CCN(c4ncccc4[N+](=O)[O-])CC3)[nH]n2)cc1 | 97.2% (active)
CCC(=O)N1CCc2cc(S(=O)(=O)NC(C(=O)N3CCc4ccccc4C3)C(C)C)ccc21 (centres undefined) | 27%

Compound | inhibition
O=C(NN1C(=O)C2C3C=CC(C4CC34)C2C1=O)c1ccc(Cl)cc1 (centres undefined) | 9.6%
CCOC(=O)C1Cn2c(nc3c(c2=O)C(C)(CC)Cc2ccccc2-3)S1 (centres undefined) | 94.8% (active)
CCn1c(SCC(=O)Nc2nc(C)cs2)nnc1C(C)NC(=O)c1ccccc1 (centres undefined) | 21.2%
Oc1ccc(CNc2ccccc2O)cc1 | 22.4%
O=C1CC(c2cccc(Br)c2)C2=C(CCCC2=O)N1 (centres undefined) | 10.3%
COc1ccccc1-c1cc(C(=O)N2CCCCC2)no1 | -15.6%
CN(C)c1ccc(NC(=O)c2ccncc2)c2ccccc12 | 43.9%
CCN(CC)S(=O)(=O)c1ccc2c3c(cccc13)C(=O)S2 | -46.8%
Cc1ccc(S(=O)(=O)NCC(=O)N(CC(=O)NC2CCCCC2)Cc2ccco2)cc1 | 10.4%
C=CCn1c(SCC(=O)/C(C#N)=C(\C)N)nc2sc(C)c(C)c2c1=O | 38.5%
CCN(CC)c1ccc2cc(C(=O)O)c(=O)oc2c1 | -7.5%
Cc1ccc(-c2nc(COC(=O)c3c(C)noc3C)cs2)cc1 | 28%
COc1ccc(C(=O)NC(=S)NNC(=O)CCc2ccccc2)cc1 | 33.8%
CCCC1NC(=O)NC(C)=C1C(=O)OCC (centres undefined) | 39.8%
Cc1cccc(NC(=O)C2CCN(S(=O)(=O)c3cccc4cccnc34)CC2)c1 | -180%
O=C(CCc1ccccc1)NCc1cccnc1 | 15.7%
Cc1ccc(N2C(=O)CC(Sc3ncn[nH]3)C2=O)cc1 (centres undefined) | -1.5%
COc1ccc(-c2cc(C(=O)NCc3ccco3)no2)cc1OC | -47%
CCCCOc1ccc(C(C)(O)CCN2CCOCC2)cc1 (centres undefined) | -4.9%
CCCCOc1ccc(Cl)cc1CSc1nncn1N | 74.2% (active)
O=C(O)c1cc(S(=O)(=O)N2CCCCCC2)c(Cl)cc1Cl | 22.4%
Cc1ccc(Cn2c(C)nc3c(c2=O)c2nc4ccccc4nc2n3Cc2ccco2)cc1 | 47.7%
Cc1[nH]c2ccccc2c1C(=O)COC(=O)C(C)C | -5%
COC(=O)C1=C(C)N(C)C(C)=C(C(=O)OC)C1c1cccc(Br)c1 | 93.8% (active)
C=CCn1c(SCC(=O)NCc2ccccc2)nnc1-c1cc(Br)ccc1O | 97.5% (active)

Compound | inhibition
CCc1ccccc1NC(=O)CN(C)S(=O)(=O)c1ccc2c(c1)c(=O)n(C)c(=O)n2C | -17.2%
Cn1c(-c2ccc(F)cc2)cnc1SCC(=O)NCc1ccco1 | 9.5%
O=C(COc1ccc2oc3c(c2c1)CCCC3)Nc1ccccn1 | 2.1%
CCC(C)(C)n1nnnc1CN1CCN(c2nc3ccc(C)cc3cc2C#N)CC1 | 8.7%
Cc1ccc2cccc(O)c2[n+]1[O-] | 11.3%
COC(=O)CSc1nnc(-c2cccnc2)o1 | -12.9%
CCOc1cc(C(=O)N2CCc3cc(OC)c(OC)cc3C2)ccc1OC(F)F | 30.7%
COc1ccc(-c2oc3ncn(Cc4ccco4)c(=N)c3c2-c2ccc(OC)cc2)cc1 | 27.6%
CCOC(=O)C1CCCN(C(=O)c2cncc(Br)c2)C1 (centres undefined) | 33.3%
CCc1cc2c(N3CCN(c4nnc(CC)s4)CC3)ncnc2s1 | 59.6% (active)
CCC1(C)Cc2c(sc3nnn(CC(=O)Nc4ccc(Cl)cc4)c(=O)c23)CO1 (centres undefined) | 49.3%
COc1ccc(C2OC(=O)CC2C(=O)NC(C)C)cc1 (centres undefined) | 3.6%
CC(C)CC(=O)Nc1cc(C(F)(F)F)ccc1N1CCOCC1 | 9.9%
Cn1c(SCC(=O)N2CCOCC2)nnc1-c1ccc(NC(=O)c2ccccc2F)cc1 | 13%
O=C1CCCc2c1nc(-c1cccc(Cl)c1)n2O | 11.3%
Cc1cccc(C(=O)N2CCCN(C(=O)c3cccc(C)c3)CC2)c1 | 70.4% (active)
C=CCn1c(=N)n(CC(O)COc2ccc(OC)cc2)c2ccccc21 (centres undefined) | -0.2%
O=C(CSc1n[nH]c(-c2cccnc2)n1)Nc1ccnc2ccccc12 | 91.5% (active)
CCC(C)Sc1nc(C)nc2c1c(=O)n(C)c(=O)n2C (centres undefined) | 8.4%
CCOc1ccc(NC(=O)CCC(=O)n2nc(C)cc2C)cc1 | 5.6%
CCOC(=O)C1CCN(C(=O)c2oc3ccc(S(=O)(=O)N4CCCCCC4)cc3c2C)CC1 | 53.6% (active)
O=C(CSc1nnc(-c2cccs2)n1-c1ccccc1)N1CCN(C(=O)c2ccco2)CC1 | 23.6%
COCc1cc(C)nc2sc(C(=O)NC3CCCCC3)c(N)c12 | 4.7%
C[C@H](NC(=O)OC(C)(C)C)c1nnc(SCC(=O)Nc2ccc(Br)cc2)o1 | 50.7% (active)
